# An excerpt weighted towards active compounds, which were near 0.24% of everything screened.
# hcGAS lum: inhibitors of human cGAS. Q8N884. recombinant h-cGAS, ATP depletion, Kinase-Glo luminescence. inhibition, % at 12.5 µM. 0.081% of 290,000 active. AID 1259398
# Target sequence (Q8N884 whole entry, looked up): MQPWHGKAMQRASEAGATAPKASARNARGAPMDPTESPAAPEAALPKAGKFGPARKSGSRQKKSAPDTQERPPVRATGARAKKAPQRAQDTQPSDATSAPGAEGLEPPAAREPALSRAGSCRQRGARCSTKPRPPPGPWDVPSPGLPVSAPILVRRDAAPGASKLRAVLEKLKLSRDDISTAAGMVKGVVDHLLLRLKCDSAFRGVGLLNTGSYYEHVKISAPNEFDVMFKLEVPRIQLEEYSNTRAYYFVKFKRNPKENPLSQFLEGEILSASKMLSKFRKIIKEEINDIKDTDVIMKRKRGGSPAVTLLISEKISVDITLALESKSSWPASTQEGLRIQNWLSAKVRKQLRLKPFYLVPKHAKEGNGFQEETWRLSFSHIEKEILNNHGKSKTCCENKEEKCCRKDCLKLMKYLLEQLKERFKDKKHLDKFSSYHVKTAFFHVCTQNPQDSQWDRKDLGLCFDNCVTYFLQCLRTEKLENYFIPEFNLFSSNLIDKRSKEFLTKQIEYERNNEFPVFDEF
# mcGAS lum: mouse cGAS inhibition by luminescence. AID 1259399. Q8C6L5. inhibition, % at 12.5 µM. recombinant cGAS, Kinase-Glo ATP depletion luminescence. 0.15% of 160,000 active
# NPYLR7 ag: activates Aedes aegypti NPYLR7 receptor; HEK293T NPYLR7/Galpha15, GCaMP6s calcium fluorescence; activation, % at 10 µM; AID 1259423; 0.15% of 270,000 active; in the data active = activation above about 40%
# Numbers stand for hits; . = inactive; / = no result shown; ! = not active in a repeat. Cut-off read from the data, not from the text of the source, unless noted: active = inhibition above about 40%; inactive = the rest.
SMILES,hcGAS lum,mcGAS lum,NPYLR7 ag
CCOCCCN1C(=O)C(=Cc2ccccc2O)NC1=S,.,/,119.6
N#CC(C#N)=C1C=C2C=C(N3CCc4ccccc4C3)CCC2CC1 (centres undefined),.,/,87
COc1ccc(-c2nc(N3CCN(C(=O)c4cccc([N+](=O)[O-])c4)CC3)c3ccccc3n2)cc1,.,.,.
CCc1nc2n(n1)C(=O)C(C(c1ccc(F)c(F)c1)N1CCC(C(N)=O)CC1)S2 (centres undefined),.,.,.
COc1cccc(Cc2nsc(N(CCC(=O)NCCc3ccc(Cl)cc3Cl)Cc3ccco3)n2)c1,.,.,.
CN(Cc1cc(C(C)(C)C)n[nH]1)c1nc(CCN)nc2ccccc12,.,/,/
CSCC(C)C(=O)N1CCC(NC2CC2)CC1 (centres undefined),.,/,.
CSCCC(C(=O)O)N1C(=O)/C(=C/c2ccc(O)cc2)SC1=S (centres undefined),.,.,74
Cc1cc(C)cc(-n2ccnc2S(=O)(=O)Cc2ncnn2C)c1,.,/,.
COc1ccc(C=CC(=O)c2ccc(I)cc2)cc1O,.,.,.
CCCC(=O)NC(c1cccc([N+](=O)[O-])c1)c1ccc2cccnc2c1O (centres undefined),.,/,.
COC(=O)c1ccc(N2C(=O)CC(NCCc3ccc(OC)c(OC)c3)C2=O)cc1 (centres undefined),.,.,.
COc1ccccc1N=c1oc2ccc3ccccc3c2cc1-c1nc2ccccc2[nH]1,.,/,.
N=C1/C(=C\c2ccc(Br)o2)C(=O)N=C2SC(Cc3cccs3)=NN12,.,/,.
CC1=NC2=C(C(=O)CC(C)(C)C2)C(c2ccc3c(c2)OCO3)C1C(=O)Nc1ccccc1 (centres undefined),.,.,.
CCN(CC)C(=O)Oc1ccc2c(ccn2Cc2c(Cl)ccc(C)c2F)c1-c1cc(F)cc(F)c1,.,.,.
COc1ccc(C(=O)N[C@@H]2CCCCC2NC(=O)C2CCCN(C(=O)CCc3ccccc3)C2)cc1 (some centres undefined),.,79.3,/
Clc1ccc2c(N3CCCNCC3)ccnc2c1,.,.,.
C=CCCC(O)(CCC=C)c1ccc(CN(CCOC)Cc2ccccc2C)o1,.,.,.
N#Cc1cc(I)c(O)c([N+](=O)[O-])c1,67.1,/,.
Cc1ccc(F)cc1NC(=O)C(C)Oc1ccc(C#N)cc1 (centres undefined),.,/,.
Cc1ccc(CN(C(=O)c2cc3cc(Cl)ccc3[nH]2)C(C)C)o1,.,/,118.4
Cc1cc(Cl)ccc1NC(=O)c1nc(C)n2c1CCCC2,.,/,.
COc1ccc(-c2nnc(-c3cc4c(ccc5ccccc54)oc3=O)o2)cc1,.,.,.
CCOC(=O)CCCSc1nnc(-c2cccnc2)n1-c1ccc(C)cc1,.,.,/
SMILES,hcGAS lum,mcGAS lum,NPYLR7 ag
CCCNC(=O)NCC(=O)N(C)Cc1ccc(Br)cc1,.,/,.
COc1cc(C(=O)NS(=O)(=O)Cc2ccccc2)cc(OC)c1C,.,/,.
Cc1[nH]c(/C=C2\C(=O)Nc3ccccc32)c(C)c1CCC(=O)O,.,/,74
COc1ccc(/C=C2\SC(=S)N(C(C)C(=O)O)C2=O)cc1OC (centres undefined),.,.,.
CCc1ccc(/C=C/S(=O)(=O)Nc2onc(C)c2C)cc1,.,.,.
CCCCC(CC)CN=C(N)NC(N)=NCCCCCCN=C(N)NC(N)=NCC(CC)CCCC (centres undefined),.,.,45.8!
CC(C)=CCc1c2c(c(O)c3c(=O)c(O)c(-c4ccccc4)oc13)C=CC(C)(C)O2,.,.,.
CCOC(=O)c1ccc(N=c2oc3cc(O)ccc3cc2-c2nc3ccccc3[nH]2)cc1,.,.,120.4
COc1cc(/C=C2\Oc3c(ccc4c3CN(CC3CCCO3)CO4)C2=O)cc(OC)c1OC (centres undefined),.,.,74.1
CC(NC(=O)CCc1nnc(Cc2ccc(-c3ccccc3)cc2)o1)c1ccccc1 (centres undefined),.,.,.
CC(C)S(=O)(=O)Oc1ccc(CN(C(=O)c2cccc(F)c2)C2CC2)cc1,.,.,.
CCOC(=O)C12C(=O)OC(C)(C)C1C2(CC)C(=O)c1ccc(-c2ccccc2)cc1 (centres undefined),.,/,.
Cc1ccc(CNC(=O)NC(c2ccc3c(c2)OCCCO3)C(C)C)cc1F (centres undefined),.,.,47
Nc1nc(-c2ccncc2)cs1,.,/,.
CC(=O)NCCc1ccc(O)c(O)c1,.,.,87.5
CCN1C(=Cc2cc(C)[n+](CCO)c(C)c2)Sc2ccccc21,.,.,.
O=C1NC(=S)NC(=O)C1=Cc1ccc(-c2cc([N+](=O)[O-])ccc2O)o1,51,42,.
O=c1nc2n3ccc(-c4ccncc4)cc3ncc-2s1,.,.,55.1
Cc1ccc(C(=O)Nc2ccc(S(=O)(=O)O)c3cc(S(=O)(=O)O)cc(S(=O)(=O)O)c23)cc1NC(=O)c1cccc(NC(=O)Nc2cccc(C(=O)Nc3cc(C(=O)Nc4ccc(S(=O)(=O)O)c5cc(S(=O)(=O)O)cc(S(=O)(=O)O)c45)ccc3C)c2)c1,80,80,.
COC1=C(OC)C(=O)c2ccccc2C1=O,.,.,.
COc1ccc(CN(C(=O)CC(C)(C)C)C2CC2)cc1OCc1nc(CO)cs1,.,.,.
O=C(CN1CCc2ccccc2C1)NCC1CCN(c2ccccc2)C1 (centres undefined),.,/,.
CC(=O)c1c(C)[nH]c(C(=O)Nc2nc(C)cs2)c1C,.,/,.
CCCc1[nH]n(-c2ccc(Cl)c(Cl)c2)c(=O)c1/C=C1\NC(=O)N(Cc2ccc(C)cc2)C1=O,.,.,56
O=[N+]([O-])c1cccc(C(Nc2nc3c(s2)CCCC3)c2ccc3cccnc3c2O)c1 (centres undefined),41.9,.,.
SMILES,hcGAS lum,mcGAS lum,NPYLR7 ag
COc1ccc(C2c3sc(=O)[nH]c3SC3C(=O)NC(=O)C32)cc1 (centres undefined),.,/,.
CC(=O)c1cccc(NS(=O)(=O)c2cc(C(=O)Nc3ccccc3C)ccc2C)c1,.,.,.
CCc1nc2n(n1)C(=O)C(C(c1ccc(F)cc1)N1CCN(c3ccc(OC)cc3)CC1)S2 (centres undefined),.,.,.
S=c1oc(-c2sc3ccccc3c2Cl)nn1CN1CCOCC1,42.7,.,.
COc1ccc(/C=C2\Oc3c4c(cc(C)c3C2=O)OCN(C2CC2)C4)cc1OC,.,.,.
CC(C)c1ccc(/C=C2\Oc3c(ccc4c3CN(C3CCS(=O)(=O)C3)CO4)C2=O)cc1 (centres undefined),.,.,.
O=C1NC(=O)C2C1Sc1[nH]c(=O)sc1C2c1ccco1 (centres undefined),45.1,/,.
COc1cc(OC)c(OC)cc1CO,.,.,.
N#Cc1c(SCc2ccccc2C(F)(F)F)sc2c(=O)[nH]c(=O)[nH]c12,.,.,.
CN(C)c1nc(CNC(=O)C2CCN(C(=O)C3CCCO3)CC2)cs1 (centres undefined),.,.,/
COc1ccc(-c2cnnc(NCCN3CCCC(O)C3)n2)cc1 (centres undefined),.,.,.
CCOc1cc2c(cc1C=C(C#N)C#N)OC(C)C2 (centres undefined),.,/,95.4
NC(=O)c1c(SCC(=O)c2ccc(F)cc2)sc2c(O)cc(=O)[nH]c12,.,.,.
CNC(=O)NC(=O)CCN1CC(c2ccccc2Cl)c2c([nH]c3ccccc23)C1C (centres undefined),.,/,40.5
Cc1ccc(C(=O)C=Cc2ccc(N(C)C)cc2)o1,.,/,75.3
